Bioassay records (PubChem)
A selection: hits, their analogues and other compounds. The true share with any hit is near 2.2%.
Ba/F3 V617F tox: lowers viability of Ba/F3 cells expressing EpoR and JAK2V617F. ATP luminescence. inhibition, % at 5.6 µM. 1.1% of 220,000 active;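 active = inhibition above the campaign mean plus 3 SD over all tested compounds, cut at about 24% in these data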;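 note: cytokine-independent growth of Ba/F3 cells driven by EpoR plus mutant JAK2; 0% = DMSO-treated cells and 100% = JAK inhibitor I control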
IEC-6 cytotox: kills IEC-6 intestinal cells in KLF5 counter-screen; IEC-6 cytotoxicity, luminescence viability; inhibition, % at 5 µM; 0.78% of 290,000 active; in the data active = inhibition above about 22%;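 note: 0% = plate median of test compound wells and 100% = cytotoxic reference compound wells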
aSyn 5UTR inh: MLPCN primary screen, SNCA 5' untranslated region; alpha-synuclein 5'UTR reporter, inhibitor activity; inhibition, % (tested at 7.5 µM); 0.82% of 300,000 active; AID 1813; in the data active = inhibition above about 60%;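 note: H4 neuroglioblastoma cells stably carrying SNCA 5'UTR luciferase fusion; 0% = DMSO wells and 100% = positive control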
KLF5 inhibitor: inhibitors of KLF5 expression; DLD-1 KLF5 promoter-luciferase reporter, luminescence; inhibition, % at 5 µM; 0.23% of 290,000 active;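 active = inhibition above a per-plate limit of that plate's mean compound inhibition plus 3 SD, cut at about 60% in these data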;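 note: 0% = DMSO wells and 100% = LY294002 at 200 µM; higher means less KLF5 promoter-driven luciferase light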
APP transl inh: APP translation inhibition; SH-SY5Y APP 5'UTR-luciferase reporter, luminescence; 0.82% of 190,000 active; inhibition, % at 2 µM;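 active = inhibition above a set limit, derived from the sample mean plus 3 SD, cut at about 45% in these data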
BaF3 tox: counter-screen for JAK2V617F inhibitors: parental Ba/F3 viability inhibitors. CellTiter-Glo ATP luminescence. inhibition, % at 5.6 µM. 1.1% of 220,000 active. AID 1486;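 active = inhibition above a per-campaign cutoff, the mean inhibition of all tested compounds plus 3 SD, cut at about 27% in these data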;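 note: 0% = DMSO wells and 100% = JAK Inhibitor I control wells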
BaF3 parental 2: reduces parental Ba/F3 viability, JAK2V617F counter-screen | shares compounds with Ba/F3 V617F tox | CellTiter-Glo luminescence; cells kept alive by added IL-3 | inhibition, % at 5.6 µM | 31% of 580 active;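 active = cell growth inhibition above the hit limit set in the earlier mutant JAK2 cell screen, cut at about 27% in these data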;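 note: plate controls were DMSO-treated cells for no effect and JAK Inhibitor I control wells for full effect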
JAK2V617F confrm: confirmation: loss of viability in JAK2V617F-dependent Ba/F3 cells; 66% of 580 active; inhibition, % at 5.6 µM; shares compounds with Ba/F3 V617F tox; Ba/F3 EpoR-JAK2V617F viability, CellTiter-Glo luminescence;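 active = mean inhibition above the hit cutoff derived in the earlier primary screen, cut at about 25% in these data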;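 note: 0% = DMSO-treated cells and 100% = JAK inhibitor I control wells; higher means lower luminescence from reduced cell ATP and viability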
Active calls of the source: *.

Results for Nc1cccc(C2=Nc3cccc4cccc(c34)N2)c1 ?
Ba/F3 V617F tox: 53*; IEC-6 cytotox: -6; aSyn 5UTR inh: -17; KLF5 inhibitor: -2; APP transl inh: 4; BaF3 tox: 7; BaF3 parental 2: -7; JAK2V617F confrm: -10

How did N=c1sc2ccccc2n1-c1ccccc1 do in these assays?
Ba/F3 V617F tox: 3; IEC-6 cytotox: 1; aSyn 5UTR inh: 27; KLF5 inhibitor: -15; APP transl inh: 0; BaF3 tox: 10

What do the screens show for `COCCCN=C1NN=C(c2cc(C)n(Cc3ccco3)c2C)CS1`?
Ba/F3 V617F tox: 79*; IEC-6 cytotox: -1; aSyn 5UTR inh: 94*; KLF5 inhibitor: -4; APP transl inh: 94*; BaF3 tox: 0; BaF3 parental 2: 78*; JAK2V617F confrm: 97*

Results for Cc1csc(NC(=O)c2cc3c(C)nn(Cc4ccccc4Cl)c3s2)n1 ?
Ba/F3 V617F tox: 36*; IEC-6 cytotox: 1; aSyn 5UTR inh: 31; KLF5 inhibitor: -24; APP transl inh: 0; BaF3 tox: 10; BaF3 parental 2: 24; JAK2V617F confrm: 27*

What do the screens show for `CCCc1nc2n[nH]c(N)c2c2c1CCC2`?
Ba/F3 V617F tox: 1; IEC-6 cytotox: 7; aSyn 5UTR inh: 29; KLF5 inhibitor: 1; APP transl inh: 6; BaF3 tox: 0

How did O=S1(=O)C=C(Sc2nc3cc(Cl)ccc3o2)c2ccccc21 do in these assays?
Ba/F3 V617F tox: 44*; IEC-6 cytotox: -4; aSyn 5UTR inh: 55; KLF5 inhibitor: -10; APP transl inh: 40; BaF3 tox: 7; BaF3 parental 2: 107*; JAK2V617F confrm: 99*

How did CN1CCN(C(=S)Nc2ccc(Cl)cc2)CC1 do in these assays?
Ba/F3 V617F tox: 27*; IEC-6 cytotox: -8; aSyn 5UTR inh: -7; KLF5 inhibitor: -33; APP transl inh: -16; BaF3 tox: 14; BaF3 parental 2: 23; JAK2V617F confrm: 46*

How did O=C1C(Nc2ccccc2)=C/C(=N/S(=O)(=O)c2cccs2)c2ccccc21 do in these assays?
Ba/F3 V617F tox: 46*; IEC-6 cytotox: 4; aSyn 5UTR inh: -24; KLF5 inhibitor: -48; APP transl inh: -20; BaF3 tox: 1; BaF3 parental 2: 93*; JAK2V617F confrm: 96*

Results for CCN(CC)C(=O)C1CCN(S(=O)(=O)c2ccc3c(c2)CCCN3C(=O)C2CCC2)CC1 ?
IEC-6 cytotox: -4; aSyn 5UTR inh: -16; KLF5 inhibitor: -25

How did O=C(NCc1ccccc1)C1CC(=O)N(c2ccc(OCC(=O)N3CCOCC3)cc2)C1 (configuration not stated) do in these assays?
IEC-6 cytotox: 12; aSyn 5UTR inh: 15; KLF5 inhibitor: -24

How did CC(C)c1ccc(CCNC(=O)CSC(=S)N2CCCC2)cc1 do in these assays?
aSyn 5UTR inh: 8

What do the screens show for `Cc1ccccc1CS(=O)(=O)c1nnc([C@H](CC(C)C)NC(=O)OC(C)(C)C)o1`?
Ba/F3 V617F tox: 47*; IEC-6 cytotox: 11; aSyn 5UTR inh: 8; KLF5 inhibitor: -7; APP transl inh: 36; BaF3 tox: 2; BaF3 parental 2: -2; JAK2V617F confrm: 55*

What do the screens show for `Cc1ccc(NS(=O)(=O)c2cc3c4c(cccc4c2)C(=O)NC3=O)cc1C`?
Ba/F3 V617F tox: 25*; IEC-6 cytotox: 15; aSyn 5UTR inh: 32; KLF5 inhibitor: -1; BaF3 tox: 11; BaF3 parental 2: 45*; JAK2V617F confrm: 77*

Results for CCn1c(SCC(=O)Nc2ccccc2-c2ccccc2)nnc1-c1ccoc1C ?
Ba/F3 V617F tox: 52*; IEC-6 cytotox: -2; aSyn 5UTR inh: 2; KLF5 inhibitor: -13; APP transl inh: 1; BaF3 tox: 1; BaF3 parental 2: -2; JAK2V617F confrm: 5

How did COCCCN1C(=O)C(=O)/C(=C(/O)c2ccc(S(=O)(=O)N3CCCCC3)cc2)C1c1cccc(OC)c1 (configuration not stated) do in these assays?
IEC-6 cytotox: -2; aSyn 5UTR inh: -14; KLF5 inhibitor: -10

What do the screens show for `Cc1ccc(-c2csc3nc4c5ccccc5c(NCCCN(C)C)nn4c(=O)c23)cc1`?
Ba/F3 V617F tox: 5; IEC-6 cytotox: 5; aSyn 5UTR inh: 116*; KLF5 inhibitor: 1; APP transl inh: 5; BaF3 tox: 9

How did CCCCCCN(C(=O)CCl)c1ccccc1 do in these assays?
Ba/F3 V617F tox: 49*; IEC-6 cytotox: -6; aSyn 5UTR inh: -37; KLF5 inhibitor: -53; BaF3 tox: 0; BaF3 parental 2: 1; JAK2V617F confrm: 63*

What do the screens show for `C=CCSc1nc2sc(C)c(C)c2c(=O)n1CC=C`?
Ba/F3 V617F tox: -5; IEC-6 cytotox: -3; aSyn 5UTR inh: -19; KLF5 inhibitor: -9; APP transl inh: 11; BaF3 tox: 0

What do the screens show for `O=C(CSc1nnnn1-c1ccc(F)cc1)c1ccc(O)c(O)c1`?
Ba/F3 V617F tox: 32*; IEC-6 cytotox: 8; aSyn 5UTR inh: -39; KLF5 inhibitor: 6; APP transl inh: 15; BaF3 tox: -11; BaF3 parental 2: 3; JAK2V617F confrm: 80*

How did O=c1c2[nH]c3ccccc3c2ncn1CCC1=CCCCC1 do in these assays?
Ba/F3 V617F tox: -1; IEC-6 cytotox: -4; aSyn 5UTR inh: -121; KLF5 inhibitor: -38; APP transl inh: -35; BaF3 tox: 1

Results for COc1ccc(N(CC(=O)NC2CC3CCC2C3)S(=O)(=O)c2ccc(C)c([N+](=O)[O-])c2)cc1 (configuration not stated) ?
IEC-6 cytotox: -10; aSyn 5UTR inh: -5; KLF5 inhibitor: -30

How did CN(c1ccccc1C(=O)Nc1ccc(S(=O)(=O)N2CCOCC2)cc1)S(=O)(=O)c1ccccc1 do in these assays?
Ba/F3 V617F tox: 0; IEC-6 cytotox: 7; aSyn 5UTR inh: 16; KLF5 inhibitor: -20; APP transl inh: 10; BaF3 tox: -2

How did COc1ccc(-c2nc(-c3ccccn3)ncc2S(C)(=O)=O)cc1 do in these assays?
Ba/F3 V617F tox: 1; IEC-6 cytotox: 2; aSyn 5UTR inh: 14; KLF5 inhibitor: -11; APP transl inh: 11; BaF3 tox: 11

How did C#CC[N+](C)(C)CC#Cc1ccccc1 do in these assays?
Ba/F3 V617F tox: 39*; IEC-6 cytotox: 2; aSyn 5UTR inh: 9; KLF5 inhibitor: -50; APP transl inh: -20; BaF3 tox: 11; BaF3 parental 2: 3; JAK2V617F confrm: 42*
